Results taken from paper PMC7862700, “An all-to-all approach to the identification of sequence-specific readers for epigenetic DNA modifications on cytosine”.

Experiments:
Assay in all cases: DAPPL (digital affinity profiling via proximity ligation, sequencing); 10 mM Tris-HCl pH 7.5, 50 mM NaCl, 1 mM DTT, 4% glycerol, room temperature, 30 min; GST-TFs on glutathione beads, 16-mer random dsDNA library, 0.1% formaldehyde crosslink after washing; high values mean tight binding
Conditions in all cases: protein: recombinant; tags: N-terminal GST; dsDNA, one strand shown
FLI1 = target: T1, FLI1 (Homo sapiens, UniProt Q01543 1-452)
T1 sequence: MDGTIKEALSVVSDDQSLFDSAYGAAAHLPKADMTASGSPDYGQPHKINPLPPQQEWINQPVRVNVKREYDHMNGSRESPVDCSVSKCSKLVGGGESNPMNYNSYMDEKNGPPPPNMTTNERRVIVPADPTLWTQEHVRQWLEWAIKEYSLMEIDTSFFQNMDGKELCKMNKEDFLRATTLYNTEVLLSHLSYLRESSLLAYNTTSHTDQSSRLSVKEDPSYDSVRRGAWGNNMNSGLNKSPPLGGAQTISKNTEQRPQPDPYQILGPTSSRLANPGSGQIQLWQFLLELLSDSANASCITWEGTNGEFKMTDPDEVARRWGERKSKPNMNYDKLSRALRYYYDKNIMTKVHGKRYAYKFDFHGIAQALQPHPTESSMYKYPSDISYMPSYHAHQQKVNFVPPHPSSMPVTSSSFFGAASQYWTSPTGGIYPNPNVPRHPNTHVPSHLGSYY
Procedure, shortened: (§1)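 After expression in yeast as GST fusions, human transcription factors were bound to glutathione beads, DNA-barcoded and mixed with a tag-only sample. The pools were incubated with 200 nmole of a 16-mer random double-stranded DNA library in Tris/NaCl/DTT/glycerol buffer (30 min, room temperature), washed and crosslinked with 0.1% formaldehyde. Proximity ligation with BsaI/T4 ligase ran for 1 h at 37 °C, before PCR amplification and sequencing on an Illumina NextSeq500. Binding signal is a hexamer's read frequency for a factor divided by its frequency for the tag-only sample.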

ELK1 = target: T2, ELK1 (Homo sapiens, UniProt P19419 1-428)
T2 sequence: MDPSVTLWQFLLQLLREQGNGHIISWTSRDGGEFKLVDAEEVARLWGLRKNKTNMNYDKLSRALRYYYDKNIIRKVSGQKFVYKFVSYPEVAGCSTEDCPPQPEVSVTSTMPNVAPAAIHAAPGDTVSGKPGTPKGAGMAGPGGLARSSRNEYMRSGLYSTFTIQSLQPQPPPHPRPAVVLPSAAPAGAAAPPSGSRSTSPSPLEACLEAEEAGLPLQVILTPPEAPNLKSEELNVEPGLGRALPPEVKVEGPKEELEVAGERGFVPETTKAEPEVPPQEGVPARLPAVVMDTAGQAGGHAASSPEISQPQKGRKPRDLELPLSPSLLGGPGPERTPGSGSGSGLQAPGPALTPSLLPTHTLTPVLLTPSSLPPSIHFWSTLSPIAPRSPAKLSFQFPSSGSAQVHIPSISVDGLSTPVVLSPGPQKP
Procedure, shortened: as §1

GABPA = target: T3, GABPA (Homo sapiens, UniProt Q06546 1-454)
T3 sequence: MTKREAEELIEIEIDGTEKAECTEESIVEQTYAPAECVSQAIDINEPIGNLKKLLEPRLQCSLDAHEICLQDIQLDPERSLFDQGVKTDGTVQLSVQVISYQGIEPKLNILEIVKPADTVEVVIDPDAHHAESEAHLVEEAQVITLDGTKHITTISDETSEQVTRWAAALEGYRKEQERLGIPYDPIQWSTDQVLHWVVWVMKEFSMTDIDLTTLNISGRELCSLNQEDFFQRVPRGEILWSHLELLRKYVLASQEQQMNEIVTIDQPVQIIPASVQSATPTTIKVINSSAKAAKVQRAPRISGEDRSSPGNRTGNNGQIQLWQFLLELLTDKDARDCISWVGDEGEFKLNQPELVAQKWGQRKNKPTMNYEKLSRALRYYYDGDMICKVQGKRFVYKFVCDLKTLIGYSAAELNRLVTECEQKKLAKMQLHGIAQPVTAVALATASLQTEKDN
Procedure, shortened: as §1

ERG = target: T4, ERG (Homo sapiens, UniProt P11308 1-479)
T4 sequence: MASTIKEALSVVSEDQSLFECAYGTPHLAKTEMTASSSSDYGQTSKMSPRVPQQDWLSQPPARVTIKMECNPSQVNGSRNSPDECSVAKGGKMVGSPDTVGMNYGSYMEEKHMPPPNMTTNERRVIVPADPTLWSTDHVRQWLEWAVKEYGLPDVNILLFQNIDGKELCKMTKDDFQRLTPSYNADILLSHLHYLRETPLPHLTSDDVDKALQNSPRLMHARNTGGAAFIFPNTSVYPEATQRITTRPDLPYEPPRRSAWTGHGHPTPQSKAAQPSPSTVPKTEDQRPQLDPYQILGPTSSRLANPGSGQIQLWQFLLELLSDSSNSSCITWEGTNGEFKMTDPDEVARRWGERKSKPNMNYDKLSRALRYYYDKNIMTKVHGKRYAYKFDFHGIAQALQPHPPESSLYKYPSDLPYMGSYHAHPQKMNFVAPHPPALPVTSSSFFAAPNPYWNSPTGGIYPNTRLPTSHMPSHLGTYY
Procedure, shortened: as §1

ELF1 = ELF1 (Homo sapiens, UniProt P32519 1-619)
ELF1, sequence (P32519 whole entry): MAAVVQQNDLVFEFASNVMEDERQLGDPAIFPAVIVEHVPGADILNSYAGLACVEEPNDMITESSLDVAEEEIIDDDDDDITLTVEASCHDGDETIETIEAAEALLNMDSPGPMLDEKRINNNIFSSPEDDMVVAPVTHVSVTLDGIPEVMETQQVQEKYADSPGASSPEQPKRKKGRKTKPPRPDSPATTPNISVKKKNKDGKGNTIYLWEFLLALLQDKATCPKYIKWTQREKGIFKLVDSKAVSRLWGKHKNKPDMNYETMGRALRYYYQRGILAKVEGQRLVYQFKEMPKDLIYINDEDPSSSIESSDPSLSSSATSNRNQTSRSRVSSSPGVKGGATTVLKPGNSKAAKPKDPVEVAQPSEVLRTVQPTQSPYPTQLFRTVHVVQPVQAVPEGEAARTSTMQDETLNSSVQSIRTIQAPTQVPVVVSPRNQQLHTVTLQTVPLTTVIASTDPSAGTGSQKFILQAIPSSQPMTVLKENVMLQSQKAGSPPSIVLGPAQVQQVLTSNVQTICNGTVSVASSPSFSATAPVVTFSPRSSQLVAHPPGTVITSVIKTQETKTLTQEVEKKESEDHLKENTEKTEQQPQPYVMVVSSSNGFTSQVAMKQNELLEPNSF
Procedure, shortened: as §1

EHF = target: T5, EHF (Homo sapiens, UniProt Q9NZC4 1-300)
T5 sequence: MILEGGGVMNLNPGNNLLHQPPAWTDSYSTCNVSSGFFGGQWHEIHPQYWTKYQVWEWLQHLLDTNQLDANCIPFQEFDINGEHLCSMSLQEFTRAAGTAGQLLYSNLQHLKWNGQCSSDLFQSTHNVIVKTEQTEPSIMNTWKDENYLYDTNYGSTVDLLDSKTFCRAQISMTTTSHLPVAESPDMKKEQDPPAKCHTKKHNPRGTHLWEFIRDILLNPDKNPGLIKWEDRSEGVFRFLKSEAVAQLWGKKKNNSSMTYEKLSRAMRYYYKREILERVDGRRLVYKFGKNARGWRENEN
Procedure, shortened: as §1

SPI1 = SPI1 (Homo sapiens, UniProt P17947 1-270)
Procedure, shortened: as §1

SPIB = SPIB (Homo sapiens, UniProt Q01892 1-262)
SPIB, sequence (Q01892 whole entry): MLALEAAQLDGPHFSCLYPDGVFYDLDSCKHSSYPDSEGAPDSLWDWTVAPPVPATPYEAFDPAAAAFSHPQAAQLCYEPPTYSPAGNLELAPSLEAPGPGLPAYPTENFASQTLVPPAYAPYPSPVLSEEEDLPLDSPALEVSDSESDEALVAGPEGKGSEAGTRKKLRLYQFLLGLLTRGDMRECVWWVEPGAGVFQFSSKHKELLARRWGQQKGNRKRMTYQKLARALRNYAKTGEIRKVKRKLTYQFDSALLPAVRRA
Procedure, shortened: as §1

ELK3 = target: T6, ELK3 (Homo sapiens, UniProt P41970 1-407)
T6 sequence: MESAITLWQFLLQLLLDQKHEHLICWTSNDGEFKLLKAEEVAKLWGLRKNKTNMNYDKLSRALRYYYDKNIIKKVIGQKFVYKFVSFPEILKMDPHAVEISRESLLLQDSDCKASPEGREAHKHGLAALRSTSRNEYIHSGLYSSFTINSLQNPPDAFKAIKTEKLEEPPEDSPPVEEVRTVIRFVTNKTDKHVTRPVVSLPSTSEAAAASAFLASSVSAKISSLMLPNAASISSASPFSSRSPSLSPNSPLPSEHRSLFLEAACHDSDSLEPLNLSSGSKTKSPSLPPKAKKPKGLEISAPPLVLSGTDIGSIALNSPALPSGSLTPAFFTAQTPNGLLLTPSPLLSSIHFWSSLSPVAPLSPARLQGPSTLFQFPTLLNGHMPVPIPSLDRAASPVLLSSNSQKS
Procedure, shortened: as §1

With TACACC the binding signal (FLI1) was 1.16 fold enrichment (6-mer frequency, TF over GST control), the binding signal (ELK1) was 1.27 fold enrichment (6-mer frequency, TF over GST control) and the binding signal (GABPA) was 1.14 fold enrichment (6-mer frequency, TF over GST control). The binding signal (ERG) was 1.27 fold enrichment (6-mer frequency, TF over GST control), the binding signal (ELF1) was 1.17 fold enrichment (6-mer frequency, TF over GST control) and the binding signal (EHF) was 1.22 fold enrichment (6-mer frequency, TF over GST control). The binding signal (SPI1) was 1.1 fold enrichment (6-mer frequency, TF over GST control), the binding signal (SPIB) was 1.11 fold enrichment (6-mer frequency, TF over GST control) and the binding signal (ELK3) was 1.14 fold enrichment (6-mer frequency, TF over GST control).
With ATGGTA the binding signal (FLI1) was 1.39 fold enrichment (6-mer frequency, TF over GST control), the binding signal (ELK1) was 1.44 fold enrichment (6-mer frequency, TF over GST control) and the binding signal (GABPA) was 1.39 fold enrichment (6-mer frequency, TF over GST control). For the same sequence, the binding signal (ERG) was 1.33 fold enrichment (6-mer frequency, TF over GST control), the binding signal (ELF1) was 1.36 fold enrichment (6-mer frequency, TF over GST control) and the binding signal (EHF) was 1.43 fold enrichment (6-mer frequency, TF over GST control). For the same sequence, the binding signal (SPI1) was 1.23 fold enrichment (6-mer frequency, TF over GST control), the binding signal (SPIB) was 1.42 fold enrichment (6-mer frequency, TF over GST control) and the binding signal (ELK3) was 1.36 fold enrichment (6-mer frequency, TF over GST control).
In the case of CCTAAA, the binding signal (FLI1) is reported as 1.35 fold enrichment (6-mer frequency, TF over GST control), the binding signal (ELK1) is reported as 1.26 fold enrichment (6-mer frequency, TF over GST control) and the binding signal (GABPA) is reported as 1.25 fold enrichment (6-mer frequency, TF over GST control). For the same sequence, the binding signal (ERG) was 1.37 fold enrichment (6-mer frequency, TF over GST control), the binding signal (ELF1) was 1.34 fold enrichment (6-mer frequency, TF over GST control) and the binding signal (EHF) was 1.28 fold enrichment (6-mer frequency, TF over GST control). The binding signal (SPI1) was 1.25 fold enrichment (6-mer frequency, TF over GST control), the binding signal (SPIB) was 1.26 fold enrichment (6-mer frequency, TF over GST control) and the binding signal (ELK3) was 1.4 fold enrichment (6-mer frequency, TF over GST control).
